APP transl inh: inhibitors of APP translation via 5'UTR reporter, primary screen, APP 5'UTR luciferase, SH-SY5Y cells; SH-SY5Y APP 5'UTR-luciferase reporter, luminescence; inhibition, % at 2 µM; 190,000 compounds, 0.82% hits;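 active = inhibition above a set limit, derived from the sample mean plus 3 SD, cut at about 45% in these data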
aSyn UTR inh: MLPCN primary screen, SNCA 5' untranslated region; AID 1813, 2009; 300,000 compounds, 0.82% hits; alpha-synuclein 5'UTR reporter, inhibitor activity; inhibition, % (tested at 7.5 µM); in the data active = inhibition above about 60%;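 also: H4 neuroglioblastoma cells stably carrying SNCA 5'UTR luciferase fusion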
IEC-6 cytotox: cytotoxicity in IEC-6 intestinal epithelial cells, primary screen, cytotoxicity control for KLF5 inhibitor project, cell-based, luminescence | IEC-6 cytotoxicity, luminescence viability | inhibition, % at 5 µM | 290,000 compounds, 0.78% hits | AID 1825, 2009; in the data active = inhibition above about 22%
Ba/F3 V617F tox: reduced viability of JAK2V617F-dependent Ba/F3 cells, primary screen, JAK2V617F inhibitor project, cell-based, Ba/F3 EpoR-JAK2V617F, luminescence; inhibition, % at 5.6 µM; 220,000 compounds, 1.1% hits; ATP luminescence; AID 1446, 2008;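 active = inhibition above the campaign mean plus 3 SD over all tested compounds, cut at about 24% in these data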;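 also: cytokine-independent growth of Ba/F3 cells driven by EpoR plus mutant JAK2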
BaF3 tox: parental Ba/F3 cell viability inhibition, counter-screen for JAK2V617F inhibitor project, murine pro-B, CellTiter-Glo luminescence. CellTiter-Glo ATP luminescence. inhibition, % at 5.6 µM. 220,000 compounds, 1.1% hits;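 active = inhibition above a per-campaign cutoff, the mean inhibition of all tested compounds plus 3 SD, cut at about 27% in these data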
KLF5 inh: KLF5 expression inhibitors, primary screen, DLD-1 cells, luminescence. DLD-1 KLF5 promoter-luciferase reporter. inhibition, % at 5 µM. 290,000 compounds, 0.23% hits. AID 1700, 2009;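 active = inhibition above a per-plate limit of that plate's mean compound inhibition plus 3 SD, cut at about 60% in these data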;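 also: higher means less KLF5 promoter-driven luciferase light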
A number is an active result. Hits are enriched below; roughly 2.2% of the tested compounds scored in any of these assays.

Screening Clc1ccc2nc(SCc3nnc(-c4ccccc4)o3)[nH]c2c1 returned APP transl inh inactive, aSyn UTR inh inactive, IEC-6 cytotox inactive, Ba/F3 V617F tox inactive, BaF3 tox inactive and KLF5 inh inactive.
`O=C1c2ccccc2C(=O)C1c1nccc2ccccc12` gave APP transl inh inactive, aSyn UTR inh 98.9, IEC-6 cytotox inactive, Ba/F3 V617F tox inactive, BaF3 tox inactive and KLF5 inh inactive.
O=S(=O)(NCCc1ccc(Cl)cc1)c1cccc2cccnc12 was read as aSyn UTR inh inactive, IEC-6 cytotox inactive and KLF5 inh inactive.
NC(=S)N=Nc1c(O)n(Cc2ccc(Br)cc2)c2ccccc12 was read as APP transl inh 58, aSyn UTR inh 64, IEC-6 cytotox inactive, Ba/F3 V617F tox inactive, BaF3 tox inactive and KLF5 inh inactive.
COCC(C)n1c(SCc2ccc(OC)c(F)c2)nc2ccccc2c1=O (stereo unspecified) was read as APP transl inh inactive, aSyn UTR inh inactive, IEC-6 cytotox inactive, Ba/F3 V617F tox inactive, BaF3 tox inactive and KLF5 inh inactive.
`COC(=O)CC1C(=O)NCCN1C(=S)Nc1ccccc1Cl` (stereo unspecified) gave APP transl inh inactive, aSyn UTR inh inactive, IEC-6 cytotox inactive, Ba/F3 V617F tox inactive, BaF3 tox inactive and KLF5 inh inactive.
`O=[N+]([O-])c1c(Nc2ccccn2)cc(Cl)c2nonc12` gave aSyn UTR inh inactive, IEC-6 cytotox 62.6, Ba/F3 V617F tox inactive, BaF3 tox inactive and KLF5 inh inactive.
CCN(CC)CCNc1cc(C)nc2c1C(=O)C(=O)C=C2N1CCCCC1 was read as APP transl inh 67, aSyn UTR inh 81, IEC-6 cytotox inactive, Ba/F3 V617F tox inactive, BaF3 tox inactive and KLF5 inh inactive.
For CC(NC(=O)c1ccco1)c1nc(-c2ccccc2Cl)no1 (stereo unspecified) the results were aSyn UTR inh inactive, IEC-6 cytotox inactive and KLF5 inh inactive.
CCCCNc1c(C(=O)OCC)c(C)nc2c1cnn2CC was read as aSyn UTR inh inactive.
Screening COc1ccccc1N=C(C)C1=C(O)CC(c2ccccc2)CC1=O (stereo unspecified) returned APP transl inh 91.6, aSyn UTR inh 121.7, IEC-6 cytotox inactive, Ba/F3 V617F tox inactive, BaF3 tox inactive and KLF5 inh inactive.
Screening CCOc1ccc(Cn2cc(F)c(=O)[nH]c2=O)cc1 returned aSyn UTR inh inactive, IEC-6 cytotox inactive, Ba/F3 V617F tox inactive, BaF3 tox inactive and KLF5 inh inactive.
`CCOC(=O)c1ccccc1Nc1cn(C(C)=O)c2ccccc12` gave APP transl inh inactive, aSyn UTR inh inactive, IEC-6 cytotox inactive, Ba/F3 V617F tox inactive, BaF3 tox inactive and KLF5 inh inactive.
COc1ccc(-c2csc(NC(=O)c3cc(C)oc3C)n2)cc1OC was read as aSyn UTR inh inactive, IEC-6 cytotox inactive and KLF5 inh inactive.
For COc1ccc(OC)c(N2C(N)=NC(N)=NC23CCCC3)c1 the results were APP transl inh inactive, aSyn UTR inh inactive, IEC-6 cytotox inactive, Ba/F3 V617F tox inactive, BaF3 tox inactive and KLF5 inh inactive.
Screening Oc1ccc(N=Nc2ccc3c(c2)OCCO3)c2ncccc12 returned aSyn UTR inh inactive, IEC-6 cytotox inactive, Ba/F3 V617F tox 92.3, BaF3 tox 66.6 and KLF5 inh inactive.
Nc1cc(=O)[nH]c(SCCSc2ccccc2F)n1 was read as aSyn UTR inh 67.4, IEC-6 cytotox inactive and KLF5 inh inactive.
`CC(C)CC(OC(=O)c1ccco1)C(=O)NC1CCCC1` (stereo unspecified) gave aSyn UTR inh inactive, IEC-6 cytotox inactive and KLF5 inh inactive.
For Cc1ccc2[nH]c3c(c2c1)CN(C(=O)CN1c2ccc(F)cc2CCC1C)CC3 (stereo unspecified) the results were APP transl inh inactive, aSyn UTR inh inactive, IEC-6 cytotox inactive, Ba/F3 V617F tox inactive, BaF3 tox 94.5 and KLF5 inh inactive.
`Nc1ncnc2c1ncn2[C@@H]1O[C@H](CO)[C@@H](O)[C@@H]1O` gave aSyn UTR inh inactive.
`Cc1noc(C)c1CSc1nc2[nH]ncc2c(=O)n1-c1ccccc1` gave APP transl inh 94, aSyn UTR inh inconclusive, IEC-6 cytotox 82, Ba/F3 V617F tox 70, BaF3 tox 73 and KLF5 inh 74.
`COc1ccc(-n2nc(C(=O)NCC(=O)NCCCN3CC(C)CC(C)C3)c3ccccc3c2=O)cc1OC` (stereo unspecified) gave aSyn UTR inh inactive, IEC-6 cytotox inactive and KLF5 inh inactive.
Cc1ccc(OCc2nc(C#N)c(NCc3ccc4c(c3)OCO4)o2)cc1 was read as APP transl inh 67.0, aSyn UTR inh inactive, IEC-6 cytotox inactive, Ba/F3 V617F tox inactive, BaF3 tox inactive and KLF5 inh inactive.
CC1(c2nnc(Cc3ccccc3)o2)CC(c2cccnc2)=NO1 (stereo unspecified) was read as aSyn UTR inh inactive.
`CC(CNS(=O)(=O)c1ccccc1)(c1ccccc1)N1CCCCC1` (stereo unspecified) gave aSyn UTR inh inactive, IEC-6 cytotox inactive, Ba/F3 V617F tox inactive, BaF3 tox inactive and KLF5 inh inactive.
Screening COC(=O)c1c(NC(=O)Cc2ccccc2)sc2c1CCN(C(C)C)C2 returned aSyn UTR inh inactive, IEC-6 cytotox inactive and KLF5 inh inactive.
`Cc1c(C(=O)N/N=C/c2c(O)ccc3ccccc23)nnn1-c1nonc1N` gave aSyn UTR inh 63, IEC-6 cytotox inactive and KLF5 inh inactive.
`CCOc1cc(CNc2ccc3c(c2)OCCO3)cc(Br)c1OCC(N)=O` gave APP transl inh inactive, aSyn UTR inh inactive, IEC-6 cytotox inactive, Ba/F3 V617F tox inactive, BaF3 tox inactive and KLF5 inh inactive.
Screening COc1ccc(F)cc1C(=O)C1CCCN(C(=O)C2=C(C)OCCO2)C1 (stereo unspecified) returned APP transl inh inactive, aSyn UTR inh inactive, IEC-6 cytotox inactive, Ba/F3 V617F tox inactive, BaF3 tox inactive and KLF5 inh inactive.
For Cc1ccc(C)c(NC(=O)C2CCCN2C(=O)NC2CCCCC2)c1 (stereo unspecified) the results were APP transl inh inactive, aSyn UTR inh inactive, IEC-6 cytotox inactive, Ba/F3 V617F tox inactive, BaF3 tox inactive and KLF5 inh inactive.
c1ccc(-c2cc(N3CCCCC3)ncn2)cc1 was read as APP transl inh inactive, aSyn UTR inh inactive, IEC-6 cytotox inactive, Ba/F3 V617F tox inactive, BaF3 tox inactive and KLF5 inh inactive.
For O=c1c2ccccc2nnn1Cc1ccc2ccccc2c1 the results were APP transl inh inactive, aSyn UTR inh inactive, IEC-6 cytotox inactive, Ba/F3 V617F tox inactive, BaF3 tox 89 and KLF5 inh inactive.
